Records with an inconclusive call do not appear. Entries that show only a call come without a potency. Activity calls are given as the source filed them. Calls come from the whole dose curve. Numbered stars: 1 amine (or outer) side, 2 acyl side, 3 side chain; on linkers, the order of the positions; unused ones are H or OH. Bridge positions count the residues as written; N and C are the ends. Square brackets hold non-standard residues; d marks the D form. Peptide text beside a SMILES is read from it. * marks the point of attachment. X6 = NC1=N[C@@H](O)C[C@H]([C@H](N[*:1])C(=O)[*:2])N1; ΔAla(Z-3-ureido) = NC(=O)N/C=C(\N)C(=O)O; Octanoyl(6-Me) = CCC(C)CCCCC(=O)*; β3hOrn = NCCC[C@H](N)CC(=O)*; Dab = NCC[CH](N)C(=O)O; Dap = NC[C@H](N)C(=O)O
Assay: Primary qHTS for inhibitors of MERS-S pseudo-typed particle cell entry (AID 1479149); note: nearly all actives have a fitted effect of over 60% in size
Conditions: MERS-S pseudotyped particle entry, luciferase; series mostly up to 57.1 µM

| Compound | Potency | outcome |
| --- | --- | --- |
| CNC[C@@H]1CC[C@@H](N)[C@@H](O[C@H]2[C@H](O)[C@@H](O[C@H]3OC[C@](C)(O)[C@H](NC)[C@H]3O)[C@H](N)C[C@@H]2N)O1 | inactive |  |
| CO[C@H]1C[C@@H]2CC[C@@H](C)[C@@](O)(O2)C(=O)C(=O)N2CCCC[C@H]2C(=O)O[C@H]([C@H](C)C[C@@H]2CC[C@@H](OC(=O)C(C)(CO)CO)[C@H](OC)C2)CC(=O)[C@H](C)/C=C(\C)[C@@H](O)[C@@H](OC)C(=O)[C@H](C)C[C@H](C)/C=C/C=C/C=C/1C | inactive |  |
| CC(=O)OC1CCC2(C)C(=CCC3C2CCC2(C)C(c4cccnc4)=CCC32)C1 (stereo not given) | inactive |  |
| CC(C)(C)NCC(O)COc1ccccc1C#N (stereo not given) | inactive |  |
| CCOc1ccc(Cc2cc([C@@H]3O[C@H](CO)[C@@H](O)[C@H](O)[C@H]3O)ccc2Cl)cc1 | inactive |  |
| CO/N=C(\C(=O)N[C@@H]1C(=O)N2C(C(=O)O)=C(CSc3cnns3)CS[C@H]12)c1csc(N)n1 | inactive |  |
| O=P(O)(O)OP(=O)(O)O | inactive |  |
| CC1(C)S[C@@H]2[C@@H](N3C(=O)[C@@H](c4ccccc4)NC3(C)C)C(=O)N2[C@H]1C(=O)O | inactive |  |
| CNCC(O)c1ccc(OC(=O)C(C)(C)C)c(OC(=O)C(C)(C)C)c1 (stereo not given) | inactive |  |
| CCCCC(=O)O | inactive |  |
| NCCC[C@H](N)CC(=O)N[C@H]1CNC(=O)[C@H]([C@H]2C[C@H](O)N=C(N)N2)NC(=O)/C(=C/NC(N)=O)NC(=O)[C@H](CO)NC(=O)[C@H](CO)NC1=O (β3hOrn-[Dap]SS[ΔAla(Z-3-ureido)][X6]; lactam 1-C) | inactive |  |
| CS(=O)(=O)n1cc2c(n1)CN([C@H]1CO[C@H](c3cc(F)ccc3F)[C@@H](N)C1)C2 | inactive |  |
| CO/N=C(\C(=O)N[C@@H]1C(=O)N2C(C(=O)O)=C(Cn3ccc(=N)n3CCO)CS[C@H]12)c1csc(N)n1 | inactive |  |
| CN[C@H]1C(=O)N[C@@H]2Cc3ccc(cc3)Oc3cc4cc(c3O[C@@H]3O[C@H](C(=O)O)[C@@H](O)[C@H](O)[C@H]3NC(=O)CCCCCCCCC(C)C)Oc3ccc(cc3Cl)[C@@H](O)[C@@H]3NC(=O)[C@H](NC(=O)[C@@H]4NC(=O)[C@@H](NC2=O)c2cc(cc(O)c2Cl)Oc2cc1ccc2O)c1ccc(O)c(c1)-c1c(O[C@H]2O[C@H](CO)[C@@H](O)[C@H](O)[C@@H]2O)cc(O)cc1[C@@H](C(=O)NCCCN(C)C)NC3=O | inactive |  |
| CNC(=O)OCc1cccc(COC(=O)NC)n1 | inactive |  |
| CSCCNc1nc(SCCC(F)(F)F)nc2c1ncn2[C@@H]1O[C@H](COP(=O)(O)OP(=O)(O)C(Cl)(Cl)P(=O)(O)O)[C@@H](O)[C@H]1O | inactive |  |
| COC(=S)NCCn1c([N+](=O)[O-])cnc1C | inactive |  |
| O=C(O[C@H]1C[N+]2(CCCOc3ccccc3)CCC1CC2)C(O)(c1cccs1)c1cccs1 | inactive |  |
| O=C1C(c2[nH]c3ccc(S(=O)(=O)O)cc3c2O)=Nc2ccc(S(=O)(=O)O)cc21 | inactive |  |
| CO[C@H]1/C=C\O[C@@]2(C)Oc3c(C)c(O)c4c(O)c(c5c(nc6cc(C)ccn65)c4c3C2=O)NC(=O)/C(C)=C\C=C/[C@H](C)[C@H](O)[C@@H](C)[C@@H](O)[C@@H](C)[C@H](OC(C)=O)[C@@H]1C | inactive |  |

| Compound | Potency | outcome |
| --- | --- | --- |
| CN(C)/C(N)=N/C(=N)N |  | inactive [setting not given] |
| C[C@@H]1C[C@H]2[C@@H]3CCC4=CC(=O)C=C[C@]4(C)[C@@]3(F)[C@@H](O)C[C@]2(C)[C@@]1(O)C(=O)COP(=O)(O)O |  | inactive [at 11.4 µM] |
| CCCC(=O)O[C@]1(C(=O)COC(=O)CC)[C@@H](C)C[C@H]2[C@@H]3CCC4=CC(=O)C=C[C@]4(C)[C@@]3(F)[C@@H](O)C[C@@]21C | inactive |  |
| CC(CCc1ccc(O)cc1)NCC(O)c1ccc(O)cc1 (stereo not given) | inactive |  |
| OC[C@H]1OC(O)C[C@@H](O)[C@@H]1O (stereo not given in full) | inactive |  |
| CC1(C)S[C@@H]2[C@H](NC(=O)C(C(=O)Oc3ccc4c(c3)CCC4)c3ccccc3)C(=O)N2[C@H]1C(=O)O (stereo not given in full) | inactive |  |
| C[C@H](CCC(=O)O)[C@H]1CC[C@H]2[C@@H]3[C@H](O)C[C@@H]4C[C@H](O)CC[C@]4(C)[C@H]3C[C@H](O)[C@]12C | inactive |  |
| NC[C@@H]1O[C@H](O[C@H]2[C@@H](O)[C@H](O[C@@H]3[C@@H](O)[C@H](N)C[C@H](N)[C@H]3O[C@H]3O[C@H](CO)[C@@H](O)[C@H](O)[C@H]3N)O[C@@H]2CO)[C@H](N)[C@@H](O)[C@@H]1O |  | inactive [at 0.573 µM] |
| O=C(Cc1cccs1)NC1C(=O)N2C(C(=O)[O-])=C(C[n+]3ccccc3)CSC12 (stereo not given) | inactive |  |
| COC(=O)N[C@H](C(=O)N1CCC[C@H]1C(=O)Nc1ccc([C@@H]2CC[C@@H](c3ccc(NC(=O)[C@@H]4CCCN4C(=O)[C@@H](NC(=O)OC)C(C)C)cc3)N2c2ccc(C(C)(C)C)cc2)cc1)C(C)C | inactive |  |
| CC(C)(C)C(=O)OCC(=O)[C@H]1CC[C@H]2[C@@H]3CCC4=CC(=O)CC[C@]4(C)[C@H]3CC[C@]12C | inactive |  |
| NC(=O)OCC(O)COc1ccc(Cl)cc1 (stereo not given) | inactive |  |
| CC(C=CC1=C(C)CCCC1(C)C)=CC=CC(C)=CC(=O)Oc1c(C)c(C)c2c(c1C)CC[C@@](C)(CCC[C@H](C)CCC[C@H](C)CCCC(C)C)O2 |  | inactive [at 5.34 µM] |
| CCC(C)CCCCC(=O)NC(CCN)C(=O)NC(C(=O)NC(CCN)C(=O)NC1CCNC(=O)C(C(C)O)NC(=O)C(CCN)NC(=O)C(CCN)NC(=O)C(CC(C)C)NC(=O)C(Cc2ccccc2)NC(=O)C(CCN)NC1=O)C(C)O (stereo not given) ({Octanoyl(6-Me)}-[Dab]T[Dab][Dab][Dab]FL[Dab][Dab]T; lactam 4-C; configuration not given here) | inactive |  |
| O=C[C@H](O)[C@@H](O)[C@H](O)[C@H](O)CO | inactive |  |
| CCCCCCCCCCCCCCCCOc1nc2ccc(C)cc2c(=O)o1 | inactive |  |
| CCCC(=O)O[C@]1(C(=O)COC(C)=O)CC[C@H]2C3C[C@H](F)C4=CC(=O)C=C[C@]4(C)[C@@]3(F)[C@@H](O)C[C@@]21C (stereo not given in full) | inactive |  |
| COC(=O)CCC(=O)CN | inactive |  |
| CCCCCCCCCCCC(=O)OCN1C(=O)CCc2ccc(OCCCCN3CCN(c4cccc(Cl)c4Cl)CC3)cc21 | inactive |  |
| CC(O)C(CO)NC(=O)C1CSSCC(NC(=O)C(N)Cc2ccccc2)C(=O)NC(Cc2ccccc2)C(=O)NC(Cc2c[nH]c3ccccc23)C(=O)NC(CCCCN)C(=O)NC(C(C)O)C(=O)N1 (stereo not given) | inactive |  |

Reference: PubChem BioAssay (NCATS)
